Structures are written as SMILES. Inconclusive results are not listed. Calls of active or inactive are those of the source. The call rests on the fitted dose curve; in most records, active means well fitted curve in either direction with a large enough effect (not every such curve was filed as active); inconclusive means small, poorly fitted or top-dose-only effect, or another doubt; inactive means flat fitted curve, though single readings scatter.

This assay deals with Mitogen-activated protein kinase 10 (Mus musculus) (UniProt Q61831). In words: JNK3 AlphaScreen Assay (AID 530).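 Further: kinase came from lysate of stimulated human HepG2 cells; signal reports phosphorylation of biotinylated GST-cJun 1-79 at Ser73 with 10 µM ATP.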 The note with it: JNK3 lysate, c-Jun phosphorylation; series mostly up to 57.1 µM. A digest of the protocol:
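qHTS format: compounds tested as titrations against IL-1beta/TNF-alpha-activated HepG2 lysate JNK3 with biotin-GST-cJun substrate and 10 uM ATP at room temperature. Loss of anti-phospho-cJun AlphaScreen signal indicates inhibition.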
(In Alpha technology, singlet oxygen from a donor bead excites a nearby acceptor bead.)
For the compound `Clc1ccccc1-c1nccc(-n2ccnc2)n1`, the compound was called inactive.

`Cc1cccc(CNc2ccnc(-c3ccoc3)n2)c1`: the result was inactive.

Consider `c1nc(NC2CCNCC2)c2cc(-c3ccc4c(c3)OCO4)ccc2n1`, for which the call was inactive.

On to `O=c1c(-c2ccccc2)nc2cnc(Oc3ccccc3)nc2n1Cc1cccs1`, for which the call was inactive.

For the compound `COc1ccc(-n2c(=O)c(-c3cn(C)c4ccccc34)nc3cnc(OC)nc32)cc1`, the result was inactive.

As for `CN(C)c1ncc2ncc(=O)n(CCC#N)c2n1`, the outcome was inactive.

Turning to `COc1ccccc1CNc1ncncc1-c1ccoc1`, the call was inactive.

Consider `COc1ncc2ncc(=O)n(Cc3cccs3)c2n1`, for which the result was inactive.

As to `FC(F)(F)c1ccccc1-c1cc(N2CCNCC2)ncn1`, the compound was called inactive.

Turning to `CC(=O)NCCNc1nc(-c2ccccc2C(F)(F)F)nc2ccccc12`, the result was inactive.

For the compound `COc1ccccc1CNc1ccnc(-c2ccoc2)n1`, the outcome was inactive.

Regarding `Cc1ccccc1-c1cncnc1Nc1ccc(F)cc1`, the call was inactive.

`CN(Cc1ccco1)c1cc(-c2ccccc2Cl)ncn1`: the compound was called inactive.

As to `COc1ccc(-n2c(=O)cnc3cnc(Oc4ccccc4)nc32)cc1`, the outcome was inactive.

Turning to `COc1ncc2nc(-c3cccc(C#N)c3)c(=O)n(CCC#N)c2n1`, the outcome was inactive.

Turning to `CN(Cc1ccco1)c1ncnc2ccc(-c3cccc(C#N)c3)cc12`, the result was inactive.

For the compound `c1ccc(CNc2ccnc(-c3ccoc3)n2)cc1`, the compound was classed as inactive.

In the case of `COc1ncc2nc(-c3cc(F)cc(F)c3)c(=O)n(CCC#N)c2n1`, the compound was classed as inactive.

With `Cc1nc2cnc(Nc3ccccc3)nc2n(C)c1=O`, the outcome was inactive.

On to `COc1ccc(-n2c(=O)c(C)nc3cnc(Oc4ccccc4)nc32)cc1`, for which the compound was called inactive.

As to `COc1ccccc1CCn1c(=O)c(-c2cc(F)cc(F)c2)nc2cncnc21`, the compound was called inactive.

On to `COc1cccc(-c2ccc3ncnc(NC4CCNCC4)c3c2)c1`, for which the compound was classed as inactive.

`COc1cccc(-c2cc(NCc3cccs3)ncn2)c1`: the outcome was inactive.

`Cn1c(=O)c(-c2cc(F)cc(F)c2)nc2cnc(Oc3ccccc3)nc21`: the compound was called inactive.

Turning to `CNc1nc(-c2ccccc2Cl)nc2ccccc12`, the compound was called inactive.

For `O=C(O)C1CCN(c2ncnc3ccc(-c4ccccc4C(F)(F)F)cc23)CC1`, the outcome was inactive.

On to `CC(=O)NCCNc1nc(-c2ccccc2Cl)nc2ccccc12`, for which the outcome was inactive.

As for `O=c1c(-c2ccc(F)cc2)nc2cnc(N3CCOCC3)nc2n1C[C@H]1CCCO1`, the compound was classed as inactive.

`Cc1cccc(CNc2ncncc2-c2cccc(C#N)c2)c1`: the compound was classed as inactive.

In the case of `COc1ccc(Oc2ncc3nc(-c4ccc(OC)cc4)c(=O)n(Cc4cccs4)c3n2)cc1`, the compound was classed as inactive.

Consider `Cc1cccc(CNc2ncncc2-c2ccc3c(c2)OCO3)c1`, for which the call was inactive.

With `N#CCCn1c(=O)cnc2cnc(N3CCOCC3)nc21`, the call was inactive.

For `COc1ncc2nc(-c3cccs3)c(=O)n(-c3ccccc3)c2n1`, the compound was called inactive.

On to `COc1ccc2[nH]cc(CCNc3cc(-c4ccccc4C(F)(F)F)ncn3)c2c1`, for which the result was inactive.

For the compound `Cc1nc2cnc(Oc3cccc(Cl)c3)nc2n(CCC#N)c1=O`, the outcome was inactive.

Turning to `COc1ncc2ncc(=O)n(C)c2n1`, the outcome was inactive.

For the compound `c1ccc2c(-n3ccnc3)nc(-c3ccoc3)nc2c1`, the outcome was inactive.

Take `COc1cccc(-c2nccc(-n3ccnc3)n2)c1`: the outcome was inactive.

Regarding `CN(C)c1ccc(-c2cc(-n3ccnc3)ncn2)cc1`, the compound was classed as inactive.

(Values after PubChem BioAssay (NCATS).)
